Screens: PubChem BioAssay, National Center for Advancing Translational Sciences (NCATS)
Shown are actives, neighbours in structure and some others; about 8.7% of the full set was active somewhere.
VACV Venus inh – inhibitors of vaccinia virus (Venus reporter). Vaccinia virus Venus reporter expression, fluorescence. hit rate 0.46% among 330,000. AID 720580. Potency, µM (highest dose often 36.5 µM), without a hit: top-dose activity change, negative = inhibition, hits mostly inhibitors; calls by dose curve; tested in A549 cells; also: nearly all actives have a fitted effect of over 30% in size
AMA1-RON2 inh – AMA1-RON2 (P. falciparum) interaction inhibition; AID 720542; hit rate 0.2% among 360,000; AlphaScreen AMA1-biotinylated RON2 peptide binding; Potency, µM (top dose mostly 58.2 µM), inactives show at the highest dose activity change, negative = inhibition, usual class: inhibitors;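 also: 0% = vehicle wells and -100% = peptide control; nearly all actives have a fitted effect of over 45% in size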
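AMA1 (3D7) with his tag at 25 nM final met compounds first, then biotinylated RON2 peptide at 25 nM; detection used donor plus acceptor beads, 10 µg/mL apiece, read by AlphaScreen after 30 min at room temperature.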
Pf growth 48h – P. falciparum growth inhibition at 48 hours (one generation) | Potency, µM (titrated, usually from 28.7 µM), for the others: top-dose activity change, negative = inhibition, actives largely listed as inhibitors | P. falciparum luciferase growth in erythrocytes, 48 h | hit rate 5.9% among 310,000 | AID 504832
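Growth was read as firefly luciferase luminescence after a 48 h, 37 C, 5% CO2 exposure of compounds to reporter-bearing P. falciparum cultures (0.1% parasitemia, 2% hematocrit final) in Albumax-supplemented RPMI 1640.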
Vaccinia mCherry – vaccinia inhibition (mCherry reporter); hit rate 0.63% among 310,000; Vaccinia virus mCherry reporter infection, fluorescence; Potency, µM (titrated, usually from 36.5 µM), without a hit: at the highest dose activity change, negative = inhibition, actives largely listed as inhibitors; AID 720579; calls by dose curve; tested in A549 cells; also: nearly all actives have a fitted effect of over 35% in size
Pf growth 96h – inhibits malaria parasite growth, 96 h; Potency, µM (series often up to 28.7 µM), for the others: at the top dose activity change, negative = inhibition, hits mostly inhibitors; hit rate 6.9% among 320,000; P. falciparum luciferase reporter growth, 96 h; AID 504834
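Infected RBCs, 2% Hct / 0.05% parasitemia final; luciferase-reporter P. falciparum; cpd 96 h, 37 C, 5% CO2; luciferase detection reagent; luminescence.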
An asterisk follows results filed as active; i = inactive; ? = inconclusive; · = no result shown; ! = not active in a repeat; [ ] = another dose, or the depositor's remark. Unless noted, calls follow the shape of the dose curve; as a rule, active = well fitted curve in the direction sought with a large enough effect; inconclusive = small, poorly fitted or top-dose-only effect, or another doubt; inactive = no such curve, though single readings can be large; an effect the other way counts as inactive or inconclusive. Unless noted, % is scaled to controls: 0 for no effect and ±100 for the full control effect; potency is read from the fitted curve at half-maximal effect.

SMILES | VACV Venus inh | AMA1-RON2 inh | Pf growth 48h | Vaccinia mCherry | Pf growth 96h
Cc1ccsc1/C=N\NC(=O)c1n[nH]c2c1CCC2 | ? | -6%[11.6 µM] | 49% | ? | 10µM*
COc1ccc(C(CNC(=O)c2ccc(S(=O)(=O)N(C)C)cc2)N2CCCC2)cc1 (configuration not stated) | -16% | -14% | 10µM* | -10% | ?
COc1ccc(CNc2ccncc2)c(OC)c1OC | -15% | -4% | · | i | ·
Cc1ccc(-c2nnc(N3CCC(C)CC3)c3ccccc23)cc1C | 13µM* | -18% | 13µM* | 28µM* | ?
Clc1ccc(-c2nc3ccccn3c2Nc2ccc3c(c2)OCCO3)s1 | 0% | · | · | -2% | ·
Cc1ncc(CO)c(/C=N/N=C/c2ccccc2O)c1O | -10% | 37% | ? | i | -8%
CCOc1ccccc1NC(=O)C(OC(=O)c1ccc(O)cc1)c1ccccc1 (configuration not stated) | ? | 1%[2.32 µM] | 12µM* | -16% | ?
CC1(C)N=C(N)N=C(N)N1c1cc(Cl)ccc1Cl | -15% | 21% | · | i | ·
CC1CCN(c2oc(-c3ccc(OCc4ccccc4Cl)cc3)nc2C#N)CC1 | -14% | · | · | 25% | ·
Cc1ncc2c(c1CNC(=O)c1cncs1)CCN(C(=O)c1ccc(C(F)(F)F)cc1)C2 | -1% | · | · | -7% | ·
CCc1ccc(CNC(=O)c2ccc(NC(=O)N3CC(C)Sc4ccccc43)cc2)cc1 (configuration not stated) | -12% | · | · | i | ·
CC(C)[N+](C)(C)CC(O)COc1cccc2ccccc12 (configuration not stated) | · | · | 6µM* | · | 24%
NS(=O)(=O)c1ccc(CCNC(=O)C2CCCN(S(=O)(=O)c3cccnc3)C2)cc1 (configuration not stated) | 9% | -1% | · | 4% | 7.4µM*
CCCS(=O)(=O)c1c(S(=O)(=O)CCC)c2c3ccccc3ccn2c1C(=O)OC | · | 0% | 12µM* | · | 45%
Cc1ccc(NC(=O)C2CCN(S(=O)(=O)c3ccc4c(c3)NC(=O)C(C)S4)CC2)cc1C (configuration not stated) | -26% | -2% | 10µM* | -5% | ?
CCN(CC)CCN1C(=O)c2ccccc2NC1c1ccc(C)cc1 (configuration not stated) | · | 1% | 1.7µM* | · | ·
NC(=O)CC[C@@H]1NC(=O)[C@H](Cc2ccccc2)NC(=O)[C@H](Cc2ccc(O)cc2)NC(=O)[C@@H](N)CSSC[C@@H](C(=O)N2CCC[C@H]2C(=O)N[C@@H](CCCN=C(N)N)C(=O)NCC(N)=O)NC(=O)[C@H](CC(N)=O)NC1=O | · | · | ? | · | 12µM*!
O=C(NC1CCCCC1)N(Cc1cc2cc3c(cc2[nH]c1=O)OCCO3)C1CCCCC1 | · | 4% | · | · | 5.9µM*
COC(=O)c1c(C)[nH]c(C(=O)CSc2nnnn2-c2ccccc2)c1C | -17% | -2% | 45% | · | ·
CC(=O)NC12CC3CC(C1)CC(C(=O)NCC(=O)Nc1c(C)cc(C)cc1C)(C3)C2 | · | 6% | -29% | · | -33%
COc1cc2c(cc1OC)C(COc1ccccc1OC)N(C(=O)c1ccco1)CC2 (configuration not stated) | -19% | -8% | ? | -20% | 6.6µM*
CCN(CC)S(=O)(=O)c1ccc(/C=C/C(=O)Nc2ccc(N3CCOCC3)cc2)cc1 | · | -27% | 10µM* | · | 1.9µM*
CCN1CCN(C(=O)c2cnn3c(C(F)F)cc(-c4ccc(C)cc4)nc23)CC1 | · | -6% | ? | · | 7.4µM*
COc1ccc(-c2cn3c(n2)sc2cc(C(=O)NC(C)C45CC6CC(CC(C6)C4)C5)ccc23)cc1 (configuration not stated) | 1% | · | · | -13% | ·
Cc1ccc(NC2=Nc3ccccc3N3C2=Nc2c(c(C)nn2-c2ccccc2)C3c2ccc(O)c(O)c2)cc1 (configuration not stated) | ? | -13% | ? | · | ?
Cc1ccc2c(CC(=O)N3CCOc4ccc(CN5CCOCC5)cc4C3)cc(=O)oc2c1 | -6% | · | · | -12% | ·
Cc1ccccc1/C=C\c1nc2ccccc2c(=O)[nH]1 | ? | -2% | ? | -17% | 0%
CCc1ccc(C(=O)N2CCC(c3nc4ccccc4s3)CC2)cc1 | ? | -3% | 13% | -29% | 3.3µM*
Cn1cccc1C(C(=O)NC1CCCCC1)N(C(=O)Cc1cccs1)c1ccc2c(c1)OCO2 (configuration not stated) | -13% | 5% | ? | i | ?
